Screens deposited in PubChem by Broad Institute.
The list is not random: actives were taken first. Their share in the collection is about 6.8%.
Pf Dd2 inh – inhibitors of Plasmodium falciparum Dd2 growth; P. falciparum Dd2 growth, SYBR Green, 72 h; hits give low values; 2.3% of 94,000 active; activity change, % at 10 µM; in the data active = activity change below about -80%; inconclusive = no clear call, values can overlap the other calls
T cruzi growth-1 – inhibitors of T. cruzi proliferation | 5.9% of 77,000 active | T. cruzi beta-gal in NIH3T3, GalScreen luminescence, 90 h | AID 624255 | inhibition, % at 8.34 µM;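 active = mean inhibition above about 93%, with at least 55% of replicates each passing it, limit read from the data, passing the limit was not always enough; inconclusive = only one of those two conditions holds; inactive = neither condition holds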
C diff HTS – blocks growth of Clostridium difficile; 0.25% of 86,000 active; growth activity, negative = inhibition, % at 16 µg/mL (by protocol); Clostridium difficile clinical isolate growth, OD600, 24 h; hits give low values;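 active = mean growth activity at or below -80% and every replicate also at or below -80%; inconclusive = mean at or below -80% but some replicate above -80%; inactive = mean growth activity above -80%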;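 note: 0% = DMSO wells and -100% = levofloxacin 16 µg/mL wells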
T cruzi growth-2 – Trypanosoma cruzi proliferation inhibition; shares compounds with T cruzi growth-1; T. cruzi beta-gal in NIH3T3, GalScreen luminescence, 90 h; inhibition, % at 8.35 µM; 72% of 5,600 active;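 active = mean replicate inhibition above about 95% and at least 55% of replicates individually reaching it, limit read from the data; inconclusive = only one of the two criteria is met; inactive = neither criterion is met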
T cruzi growth-3 – inhibitors of T. cruzi proliferation. shares compounds with T cruzi growth-1. T. cruzi beta-gal in NIH3T3, GalScreen luminescence, 90 h. inhibition, % at 2.09 µM. 21% of 5,600 active. AID 651740;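 active = mean inhibition above about 95%, with at least 55% of replicates also reaching it, limit read from the data; inconclusive = meets just one of the two conditions; inactive = meets neither condition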;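 note: plate controls were neutral control median for no effect and positive control median for full effect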
3T3 cytotox – kills mouse NIH/3T3 fibroblasts | shares compounds with T cruzi growth-1 | NIH/3T3 viability, CellTiter-Glo ATP luminescence, 90 h | cytotoxicity (signal decrease), % at 8.35 µM | 14% of 5,600 active | AID 651742;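 active = mean signal decrease across replicates above about 35% based on untreated-well scatter, with enough replicates individually passing, limit read from the data; inconclusive = no rule stated though some were filed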;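 note: 0% = median of neutral control wells and 100% = median of positive control wells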
NIH3T3 tox 2 – kills mouse NIH/3T3 fibroblasts. inhibition, % at 24.9 µM. shares compounds with T cruzi growth-1. 56% of 5,600 active. NIH/3T3 viability, CellTiter-Glo ATP luminescence, 90 h. AID 651744;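 active = mean loss of cell viability signal at or above a set limit, and enough replicates individually reaching it; inconclusive = meets only the mean limit or only the replicate share; inactive = meets neither condition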;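 note: 0% = median of neutral control wells and 100% = median of positive control wells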
* = called active by the depositor; ? = inconclusive; . = no result shown.

SMILES	Pf Dd2 inh	T cruzi growth-1	C diff HTS	T cruzi growth-2	T cruzi growth-3	3T3 cytotox	NIH3T3 tox 2
CC(C)C#Cc1ccc([C@@H]2[C@@H](C#N)N(C(=O)c3ccccn3)[C@H]2CO)cc1	-38.6	94.6	-9.1	.	.	.	.
CC(=O)N(C)C[C@H]1Oc2cc(C#Cc3cccc(F)c3)ccc2S(=O)(=O)N([C@H](C)CO)C[C@@H]1C	-30.8	64.0	5.2	.	.	.	.
CCC(=O)N1CC2(CCN(C(=O)NC(C)C)CC2)c2c(n(C)c3cc(OC)ccc23)[C@@H]1CO	11.4	.	-1.8	.	.	.	.
Cc1ccc(S(=O)(=O)N[C@H]2CC[C@@H](CCn3cc(C4CC4)nn3)O[C@H]2CO)cc1	1.9	.	3.7	.	.	.	.
Cc1ccc(S(=O)(=O)Nc2ccc3c(c2)C(=O)N([C@@H](C)CO)C[C@H](C)[C@@H](CN(C)C(=O)Nc2c(C)noc2C)OCCCC[C@@H](C)O3)cc1	-9.1	-25.6	0.3	.	.	.	.
CS(=O)(=O)Nc1ccc2c(c1)[C@@H]1C[C@@H](CC(=O)NCc3ccccc3)O[C@H](CO)[C@@H]1O2	19.2	19.8	.	.	.	.	.
C[C@H]1CN([C@@H](C)CO)S(=O)(=O)c2ccc(C3=CCCC3)cc2O[C@@H]1CN(C)C(=O)Nc1ccc2c(c1)OCO2	-52.5	109.0*	-3.8	95.9*	53.1	9.4	27.5*
O=C(NCc1ccc(F)cc1)[C@H]1[C@H](CO)[C@H]2Cn3c(ccc(C4=CCCCC4)c3=O)[C@@H]1N2	.	-132.1	-5.3	.	.	.	.
C[C@@H]1CN([C@@H](C)CO)S(=O)(=O)c2ccc(/C=C/c3ccccc3)cc2O[C@@H]1CN(C)Cc1ccc(C(=O)O)cc1	-4.5	80.3	-9.4	.	.	.	.
O=C(c1ccc(F)cc1)N1CCCCN2[C@H](CO)[C@@H](c3ccc(C#CC4(O)CCCC4)cc3)[C@H]2C1	0.4	100.1*	-4.9	34.6	15.6	3.5	-5.6
O=C(C1CCC1)N1CCCCN2[C@@H](CO)[C@@H](c3ccc(C#CC4CCCC4)cc3)[C@@H]2C1	-55.6	85.8	3.8	.	.	.	.
C[C@H]1CN([C@@H](C)CO)C(=O)c2cc(NC(=O)Nc3cccc4ccccc34)ccc2O[C@@H]1CN(C)C(=O)Nc1ccc(C(F)(F)F)cc1	-38.6	23.7	0.2	.	.	.	.
C[C@H](CO)N1C[C@H](C)[C@@H](CN(C)C(=O)c2ccccn2)Oc2cc(C#Cc3ccc(F)cc3)ccc2S1(=O)=O	-69.6	45.4	-4.2	.	.	.	.
C[C@H](CO)N1C[C@H](C)[C@H](CN(C)S(=O)(=O)c2cccs2)Oc2ccc(NC(=O)Cc3ccccc3)cc2C1=O	-22.5	-84.1	-4.8	.	.	.	.
COc1cccc(C#Cc2ccc3c(c2)O[C@H](CN(C)C(C)=O)[C@H](C)CN([C@H](C)CO)S3(=O)=O)c1	-54.6	63.2	-14.6	.	.	.	.
C[C@H](CO)N1C[C@H](C)[C@H](CN(C)C(=O)c2cccc(F)c2)Oc2cc(C#CC3CCCC3)ccc2S1(=O)=O	-65.4	122.6*	.	103.0*	78.2	4.7	103.4*
CC=Cc1ccc2n(c1=O)C[C@H]1[C@H](CO)[C@@H](C(=O)NCC(F)(F)F)[C@@H]2N1C(=O)C1CCCC1 (mixture of isomers)	66.6	.	-3.2	.	.	.	.
O=C(Nc1ccc(F)cc1)N[C@H]1CC[C@H](CCNS(=O)(=O)c2cccc(Cl)c2)O[C@H]1CO	25.0	-12.8	-7.9	.	.	.	.
O=C(C1CC1)N1CC[C@H]2[C@H](CO)Nc3ccc(-c4cccc(F)c4)cc3[C@H]21	-11.1	116.5*	-31.0	98.9*	94.1	3.8	17.1
C[C@@H]1CN([C@H](C)CO)S(=O)(=O)c2ccc(C#CCN(C)C)cc2O[C@H]1CN(C)Cc1ccccn1	-51.8	?	0.7	97.4*	74.2	16.5	25.6*
C[C@@H]1CN([C@@H](C)CO)C(=O)c2cc(NC(=O)c3ccncc3)ccc2O[C@H]1CN(C)Cc1ccc(C(F)(F)F)cc1	-22.7	99.8*	4.7	23.8	-3.9	9.5	35.6
COc1ccc(S(=O)(=O)Nc2cccc3c2O[C@H](CN(C)CC2CC2)[C@H](C)CN([C@@H](C)CO)C3=O)cc1	15.8	22.3	4.1	.	.	.	.
Cc1noc(C)c1NC(=O)Nc1ccc2c(c1)C(=O)N([C@@H](C)CO)C[C@H](C)[C@@H](CN(C)S(C)(=O)=O)O2	-14.6	88.2	.	.	.	.	.
C[C@@H]1CCCCO[C@H](CN(C)S(=O)(=O)c2ccccc2)[C@@H](C)CN([C@@H](C)CO)C(=O)c2cc(NC(=O)Nc3ccc(F)cc3)ccc2O1	-74.7	106.1*	4.1	107.5*	74.7	5.2	35.6*
C[C@H]1CCCCO[C@H](CN(C)S(=O)(=O)c2cccs2)[C@@H](C)CN([C@@H](C)CO)C(=O)c2cc(NC(=O)Nc3ccc(F)cc3)ccc2O1	-72.7	97.2*	-8.7	103.8*	38.8	23.8	5.7
SMILES	Pf Dd2 inh	T cruzi growth-1	C diff HTS	T cruzi growth-2	T cruzi growth-3	3T3 cytotox	NIH3T3 tox 2
C[C@H](CO)N1C[C@H](C)[C@H](CN(C)Cc2ccc(Oc3ccccc3)cc2)Oc2c(NS(C)(=O)=O)cccc2C1=O	-29.8	.	-3.3	.	.	.	.
COc1ccc(S(=O)(=O)Nc2ccc3c(c2)C(=O)N([C@H](C)CO)C[C@H](C)[C@H](CN(C)Cc2ccc4c(c2)OCO4)OCCCC[C@H](C)O3)cc1	-73.5	?	-0.1	103.3*	?	6.3	105.3*
C[C@@H]1CN([C@@H](C)CO)C(=O)c2ccccc2-c2ccccc2CO[C@@H]1CN(C)C(=O)Nc1cccc(F)c1	-16.7	49.4	.	.	.	.	.
O=C(c1cccc(F)c1)N1CCCCN2[C@@H](CO)[C@@H](c3ccc(-c4ccncc4)cc3)[C@@H]2C1	8.4	81.5	-5.6	.	.	.	.
O=C(C[C@H]1CC[C@H]2[C@@H](COC[C@@H](O)CN2C(=O)Nc2ccc(Cl)c(Cl)c2)O1)NCc1ccc(Cl)c(Cl)c1	-3.8	85.1	.	.	.	.	.
C[C@H](CO)N1C[C@H](C)[C@H](CN(C)C(=O)c2ccccc2)Oc2cc(/C=C/c3ccccc3)ccc2S1(=O)=O	-77.7	126.6*	3.2	100.7*	77.7	24.4	14.2
O=C(c1cccc(F)c1)N1CCCCN2[C@@H](CO)[C@@H](c3ccc(-c4cccnc4)cc3)[C@@H]2C1	5.2	8.2	-4.7	.	.	.	.
N#C[C@H]1[C@@H](c2ccccc2-c2ccc(F)cc2)[C@H](CO)N1C(=O)Cc1ccccc1	-0.8	.	87.3	.	.	.	.
COc1ccc(CN(C)C[C@@H]2Oc3ccc(NC(=O)Cc4cn(C)c5ccccc45)cc3C(=O)N([C@H](C)CO)C[C@H]2C)cc1	13.1	33.4	-1.8	.	.	.	.
C[C@@H]1CCCCO[C@@H](CN(C)Cc2ccc(Cl)c(Cl)c2)[C@@H](C)CN([C@H](C)CO)C(=O)c2cc(NS(=O)(=O)c3cccs3)ccc2O1	4.3	114.9*	4.3	96.7*	83.5	-3.7	49.5*
C[C@@H]1CN([C@@H](C)CO)S(=O)(=O)c2ccc(-c3cccc(F)c3)cc2O[C@H]1CN(C)S(=O)(=O)c1ccccc1	-63.4	121.6*	-1.1	99.4*	106.1*	58.2*	49.2*
C[C@@H]1CN([C@@H](C)CO)C(=O)Cc2cc(NS(=O)(=O)c3cccs3)ccc2O[C@@H]1CN(C)Cc1ccc(C(=O)Nc2ccccc2N)cc1	-67.9	40.0	10.1	.	.	.	.
C[C@H]1CN([C@@H](C)CO)C(=O)c2c(c3ccccc3n2C)-c2ccccc2CO[C@@H]1CN(C)Cc1cccc2c1OCCCO2	-79.7	.	8.4	.	.	.	.
